Assay outcomes deposited in PubChem by National Center for Advancing Translational Sciences (NCATS).
Only some compounds are listed: those with a hit (about 0.9% of all), similar ones and a draw of the others.
gsp ag: activates gsp, the McCune-Albright syndrome mutation | gsp mutant cells, cAMP HTRF, 30 min | Potency, µM (top dose mostly 76.9 µM), for inactives: at the top dose activation (cAMP increase), hits mostly activators | 340,000 tested, 0.13% active | AID 624287; active = well fitted activation curve with a large enough effect; inconclusive = small, poorly fitted or top-dose-only effect, or another doubt; inactive = no such curve, though single readings can be large or run the other way; cell line not stated here;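 note: phosphodiesterase inhibitor Ro 20-1724 added with compounds to block cAMP breakdown; potency is the fitted concentration of half-maximal effect; nearly all actives have a fitted effect of over 60% in size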
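Cells stably selected in G418 were plated at 2000/well, grown 16-24 hr, then given compounds in DMSO with the PDE inhibitor […] (300 uM solution added) for 30 min at 37C; cAMP was read by HTRF.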
gsp antagonist: antagonizes gsp, the McCune-Albright syndrome mutation | AID 624288 | 340,000 tested, 0.4% active | gsp-mutant cells, cAMP HTRF, 30 min | Potency, µM (top dose mostly 76.9 µM), for inactives: at the top dose activity change, negative = inhibition, actives largely listed as inhibitors; calls by dose curve; cell line not stated here;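 note: intracellular cAMP measured with PDE inhibitor Ro 20-1724 present during compound exposure; potency is the fitted concentration of half-maximal effect; % is set by controls: 0 for no effect and ±100 for the full control effect; nearly all actives have a fitted effect of over 65% in size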
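Cells, 2000/well, grown 16–24 h in DMEM 10% FBS with 0.5 mg/ml G418, then compounds plus […] (300 uM addition stock), 30 min at 37C. cAMP read by HTRF (cAMP-d2 and anti-cAMP antibody-K in lysis buffer) after 30 min RT.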
RXFP1 antagonist: antagonists of human relaxin receptor RXFP1; HEK293-RXFP1, relaxin-stimulated cAMP HTRF, 30 min; hits give low values; activity change, negative = inhibition, % at 57.5 µM; 350,000 tested, 0.59% active; AID 1259400;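 active = activity change of -60% or lower, but not beyond a set lower limit; inconclusive = change between -60% and -40%, or beyond the set limit; inactive = change above -40%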; note: % is set by controls: 0 for no effect and ±100 for the full control effect
Target sequence (Q9HBX9 whole entry, looked up): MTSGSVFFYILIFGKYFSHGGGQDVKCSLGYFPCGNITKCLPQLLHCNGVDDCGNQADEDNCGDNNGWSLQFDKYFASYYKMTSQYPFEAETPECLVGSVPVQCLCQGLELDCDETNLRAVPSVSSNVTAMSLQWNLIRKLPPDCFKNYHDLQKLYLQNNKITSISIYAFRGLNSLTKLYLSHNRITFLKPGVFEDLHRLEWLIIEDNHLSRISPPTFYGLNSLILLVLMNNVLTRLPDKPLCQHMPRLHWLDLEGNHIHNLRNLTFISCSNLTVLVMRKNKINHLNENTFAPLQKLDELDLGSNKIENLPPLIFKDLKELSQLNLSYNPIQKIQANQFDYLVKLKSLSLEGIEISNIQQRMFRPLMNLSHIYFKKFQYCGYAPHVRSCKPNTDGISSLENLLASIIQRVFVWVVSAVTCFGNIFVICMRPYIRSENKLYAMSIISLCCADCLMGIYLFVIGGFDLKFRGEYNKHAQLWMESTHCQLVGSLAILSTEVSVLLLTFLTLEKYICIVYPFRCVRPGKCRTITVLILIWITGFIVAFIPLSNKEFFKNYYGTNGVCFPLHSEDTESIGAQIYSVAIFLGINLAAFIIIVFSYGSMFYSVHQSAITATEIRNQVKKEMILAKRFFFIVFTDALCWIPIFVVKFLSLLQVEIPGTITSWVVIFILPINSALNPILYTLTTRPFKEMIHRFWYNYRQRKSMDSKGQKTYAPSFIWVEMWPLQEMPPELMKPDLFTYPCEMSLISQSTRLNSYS
RXFP1 ag: activates the human relaxin receptor RXFP1; Q9HBX9; HEK293T-RXFP1 cAMP TR-FRET, 30 min; response scale: percent of porcine relaxin response, buffer zero; AID 2676; Potency, µM (highest dose often 57.5 µM), for inactives: at the highest dose activation, usual class: activators; 370,000 tested, 0.3% active; active = well fitted activation curve with a large enough effect; inconclusive = small, poorly fitted or top-dose-only effect; note: potency is the fitted concentration of half-maximal effect; % is set by controls: 0 for no effect and ±100 for the full control effect; nearly all actives have a fitted effect of over 60% in size
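HEK293T cells stably expressing RXFP1 were pretreated with the PDE4 inhibitor Ro 20174, exposed to compounds for 30 min at 37C, lysed, and cAMP was read by TR-FRET. Data normalized to buffer (basal) and 29 nM porcine relaxin (100%).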
Active calls of the source: *; ? = inconclusive; · = not tested or not shown; [ ] = remark or other dose.

SMILES | gsp ag | gsp antagonist | RXFP1 antagonist | RXFP1 ag
CC1CN(Cc2c(O)ccc3c2oc(=O)c2ccccc23)CC(C)O1 (configuration not stated) | 28µM* | 0% | 7 | 25%
CSc1nnc(NC(=O)c2nc(S(=O)(=O)Cc3ccccc3F)ncc2Cl)s1 | -16%[15.4 µM] | 35µM* | -40 | -2%
COc1ccc(OC)c(NC(=O)N2CC(C)Oc3ccc(C)cc32)c1 (configuration not stated) | · | · | ? | -1%
CN(C)c1cccc(C(=O)Nc2nc3ccc(S(=O)(=O)N4CCCC4)cc3s2)c1 | · | · | -4 | 10%
O=[N+]([O-])c1ccc(CSc2nnc3ccccn23)cc1 | 18µM* | 1% | -1 | 17%
CCc1ccc(CN(Cc2ccco2)C(=O)COc2ccccc2Cl)cc1 | · | · | -61* | -3%
Cc1cc(-c2ccc(S(=O)(=O)NCc3ccc(Cl)cc3)cc2)on1 | 8% | · | 0 | ·
CSc1nc(C)cc(SCC(=O)Nc2ccccc2)n1 | 32µM* | ? | -9 | 2%
O=C1NC(=S)SC1=Cc1ccc(F)cc1 | -2% | -8% | -27 | ·
Cc1cccc(NC(=O)CSc2cn(CC(=O)N3CCC(C)CC3)c3ccccc23)c1C | · | · | -8 | 2%
COc1ccc(NC(=O)Nc2nnc(-c3ccncc3)s2)cc1 | 5% | 35µM* | -26 | 1%
CCOc1cc(CNCCO)cc(Br)c1OCc1ccc(Cl)cc1Cl | 18% | 6% | -92* | 2%
CCOc1ccc(CCNC(=O)CS(=O)(=O)Cc2nc(-c3cccc(Cl)c3)oc2C)cc1 | · | · | · | -1%
CCN(CC)CCCNC(=O)CCCn1c(=O)[nH]c2ccc(Br)cc2c1=O | · | · | · | 0%
O=S(=O)(c1cccc(-c2cn3cccnc3n2)c1)N1CCOCC1 | 18µM* | 37% | -11 | ?
Cc1nc(Nc2ccc(Cl)c(Cl)c2)sc1C(=O)Nc1ccccc1 | 2% | 50µM* | -20 | 5%
CC(C)c1ccc2oc(=O)cc(CN3CCN(c4ccc(F)cc4)CC3)c2c1 | 4% | 35µM* | -19 | 0%
Cc1cc(-n2c(C)nc3ccccc3c2=O)ccc1NC(=O)c1ccc([N+](=O)[O-])cc1 | · | · | · | 0%
Cc1cccc(-c2nc(SCC(=O)N(C)c3ccccc3)c3c(=O)n(C)c(=O)n(C)c3n2)c1 | · | · | -2 | 5%
CC1CC(C)CN(C(=O)CCCn2c(=S)[nH]c3ccccc3c2=O)C1 (configuration not stated) | -8% | -1% | -97* | 0%
Cc1ccc2nc(Cl)c(/C=N/NC(=O)c3ccccc3O)cc2c1 | -11% | 35µM* | -11 | 1%
COc1ccc(OC)c(/C=C2\SC(=S)N(NS(=O)(=O)c3ccc(C)cc3)C2=O)c1 | 1% | ? | ? | 3%
CN(Cc1ccco1)c1ncnc2ccc(-c3ccc4c(c3)OCCO4)cc12 | · | · | · | 5%
Cc1nc2c3cccnc3nn2c(C)c1CCC(=O)NCc1ccccc1Cl | · | · | 10 | 14%
Cc1cccc(CSc2ncc(CO)n2Cc2ccc(F)cc2)c1 | · | · | · | 0%
SMILES | gsp ag | gsp antagonist | RXFP1 antagonist | RXFP1 ag
C=C(CN(C)C)C(=O)c1ccc(C)cc1C | 27% | 50µM* | -81* | ·
Cc1cccc(NC(=O)CSc2nc3c(c(=O)[nH]2)CN(Cc2ccc4c(c2)OCO4)CC3)c1C | · | · | -10 | 4%
O=C(CCCn1c(=S)[nH]c2ccccc2c1=O)N1CCCCC1 | 8% | 11% | ? | 0%
Cc1ccc(CN(Cc2ccco2)C(=O)COc2ccc(Cl)cc2)o1 | · | · | -69* | -1%
COc1ccc(N=C2O/C(=C/c3sc(=S)n(CC4CCCO4)c3O)N=C2C#N)cc1 (configuration not stated) | 13% | 35µM* | -88* | -1%
Brc1ccc(-c2ccc(/C=N/Nc3nc(N4CCOCC4)nc(N4CCOCC4)n3)o2)cc1 | 4% | 20µM* | -4 | 1%
O=C1C(Cl)=C(NC(=O)c2ccccc2)C(=O)C(Cl)=C1NC(=O)c1ccccc1 | 6%[15.4 µM] | ? | -105* | -4%
C[C@H](CO)N1C[C@H](C)[C@@H](CN(C)S(=O)(=O)c2cccc(F)c2)Oc2ncc(Br)cc2C1=O | 32µM* | · | 8 | ·
COC(=O)c1cc(Br)c(=O)n(-c2nccs2)c1 | 14µM* | 12% | 12 | 16µM*
CCC1(c2cnc[nH]2)Cc2ccccc2C1 | · | · | -2 | ·
Cc1nc(SCc2nc3ccccc3[nH]2)c2oc3ccccc3c2n1 | -1% | 6% | -10 | 8%
Clc1ccc(/C=C/c2nc3ccccc3[nH]2)cc1 | -9% | -16% | -2 | 10%
O=c1[nH]c2sc3c(c2c2nncn12)CCCC3 | 0% | 35µM* | 4 | 0%
CCn1ccc2cc(S(=O)(=O)N3CCC(C(=O)NCc4ccc(OC)cc4)CC3)ccc21 | · | · | -5 | -1%
C[C@H](CO)N1C[C@H](C)[C@H](CN(C)S(=O)(=O)c2ccc(F)cc2)Oc2ncc(Br)cc2C1=O | ? | · | 2 | ·
CCOC(=O)C(=O)CCCCCCl | · | · | 3 | ·
CCc1ccc(CNC(=O)c2cnc(N3CCCCC3)c3ccccc23)cc1 | · | · | -39 | ?
CCOC(=O)C(=CNc1cc(C)ccc1C)C(=O)OCC | 0% | 35µM* | -9 | 1%
COc1ccccc1NC(=O)CSc1nc(O)cc(=O)n1-c1ccccc1OC | -51% | -6% | -6 | 1%
O=C(COC(=O)COc1ccc(Cl)cc1Cl)NC1CCCCCC1 | -29% | 3% | 6 | 1%
COc1ccc(N2CCN(C(=O)c3nc4nc(C)cc(C)n4n3)CC2)cc1 | -1%[15.4 µM] | 1% | -7 | 2%
COC(c1ccccc1)(c1ccccc1)[C@H](Oc1nc(C)cc(C)n1)C(=O)O | · | · | -16 | ·
O=C(N/N=C/c1ccc(OC(F)F)cc1)c1ccc(CSc2nc3ccccc3[nH]2)cc1 | 30%[15.4 µM] | 8.9µM* | ? | 3%
O=C(CCCn1c(=S)[nH]c2cc3c(cc2c1=O)OCO3)NCc1ccco1 | 4%[15.4 µM] | 10% | -64* | 6%
Cc1sc2ncnc(N3CCC(C(=O)N(C)CC(=O)Nc4ccccc4Br)CC3)c2c1C | -107% | 35µM* | -37 | 6%
SMILES | gsp ag | gsp antagonist | RXFP1 antagonist | RXFP1 ag
Cn1ncc2cc(NC(=S)NC(=O)c3ccccc3)ccc21 | -21% | 40µM* | 1 | 0%
COc1ccc2c(C)cc(=S)[nH]c2c1 | 40%[15.4 µM] | 9% | 28 | 20µM*
COc1ccc(CCNC(=O)c2cc(S(=O)(=O)N3CCC4(CC3)OCCO4)ccc2F)cc1OC | ? | 11µM* | -23 | -2%
C=CCN(c1ccccc1)S(=O)(=O)c1ccc2c(c1)oc(=O)n2C | -112% | 2% | -77* | 1%
Nc1ncnc2c1ncn2C1OC(CO)C(O)C1O (configuration not stated) | 2% | 10% | 1 | 14µM*
COc1nc(Cl)cn(-c2ccc(C)cc2)c1=O | -17% | 11% | -2 | 2%
COc1ccc(-c2csc(NC(=O)c3ccccc3NS(=O)(=O)c3ccc(F)c(F)c3)n2)cc1 | -13%[15.4 µM] | 32µM* | -27 | 1%
